This is part of a sample that, as a whole, favours compounds with a hit. Of some 83,000 tested, about 20% had one in any assay.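 Cell lines were cultured in 96-well plates, exposed to a single compound concentration, and assessed for percent growth 48 hours later.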 A number with no mark means an inactive call. Active and inactive are the calls of the source. The calls were made as follows: active = growth percent below 10; inactive = the rest.

Some test systems named below: NCI-H23 lung; NCI-H226 lung; NCI-H322M lung; HOP-62 NSCLC; NCI-H460 lung; HOP-92 NSCLC; NCI-H522 lung; A549/ATCC NSCLC; 786-0 renal; COLO 205 colon; DU-145 prostate; K-562 leukemia; MALME-3M melanoma; MDA-MB-231 breast; RXF 393 renal; SF-268 CNS; SF-295 CNS; SF-539 CNS; UACC-257 melanoma; M14 melanoma.
Common to all, as to assay: NCI-60 one-dose screen, 48 h (100 = growth as untreated, 0 = no growth, -100 = all killed)
Conditions in all cases: 10 µM unless noted

For `[O-]/[N+](=C\c1ccc(-n2cc(Cc3ccccc3Cc3cn(-c4ccc(/C=[N+](/[O-])c5ccccc5)cc4)nn3)nn2)cc1)c1ccccc1`, the growth in the experiment with NCI-H23 lung was 94.7%; in the experiment with NCI-H226 lung, 101%; in the experiment with NCI-H322M lung it was 93.3%; with HOP-62 NSCLC it was 100%; with NCI-H460 lung, 108%; with HOP-92 NSCLC it was 112%. In addition, the growth in the experiment on NCI-H522 lung was 97%; with A549/ATCC NSCLC it was 105%; in the experiment on 786-0 renal, 97.5%; in the experiment on COLO 205 colon, 107%; with DU-145 prostate, 106%; in the experiment with K-562 leukemia, 86.6%. Also, the growth in the experiment on MALME-3M melanoma was 102%; with MDA-MB-231 breast, 103%; with RXF 393 renal, 116%; with SF-268 CNS, 92.8%; with SF-295 CNS, 99.5%; in the experiment with SF-539 CNS, 92.2%. Further, in the experiment on UACC-257 melanoma, the growth was 108%.
On to `OCCn1cc(-c2nc(-c3c[nH]c4ncccc34)cs2)c2cc(F)ccc21`, for which the growth was 76.2% in the experiment with NCI-H23 lung; 48.4% in the experiment with NCI-H226 lung; 66.3% in the experiment on NCI-H322M lung; 71.9% in the experiment with HOP-62 NSCLC; 65.7% with NCI-H460 lung; 52.3% with HOP-92 NSCLC. Moreover, the growth with NCI-H522 lung was 45.5%; with A549/ATCC NSCLC it was 63%; in the experiment with 786-0 renal it was 81.9%; in the experiment on COLO 205 colon, 66.4%; in the experiment on DU-145 prostate, 83.7%; with K-562 leukemia, 21.5%. For the same compound, the growth with MALME-3M melanoma is 84.9%; in the experiment with MDA-MB-231 breast it was 64.5%; in the experiment with RXF 393 renal it was 51.1%; with SF-268 CNS it was 77%; in the experiment on SF-295 CNS, 72.1%; in the experiment with SF-539 CNS, 81.5%. The growth in the experiment with UACC-257 melanoma was 87.8%.
With `COc1c(B(O)O)cccc1-c1cc(C)c2c(ccc3[nH]ncc32)n1`, the growth with NCI-H23 lung is 78.4%; in the experiment on NCI-H226 lung it was 89.7%; in the experiment on NCI-H322M lung it was 74.3%; with HOP-62 NSCLC, 46.3%; in the experiment with NCI-H460 lung it was 71%; with HOP-92 NSCLC, 41.8%. The growth in the experiment on NCI-H522 lung is 62.6%; with A549/ATCC NSCLC, 75.1%; with 786-0 renal, 40.9%; in the experiment with COLO 205 colon, 93.3%; in the experiment with DU-145 prostate it was 80.8%; in the experiment with K-562 leukemia, 99.4%. The growth in the experiment with MALME-3M melanoma is 179%; in the experiment on MDA-MB-231 breast, 22.1%; in the experiment with RXF 393 renal it was 7.05% (active); in the experiment on SF-268 CNS, 62.7%; with SF-295 CNS it was 87.8%; in the experiment with SF-539 CNS it was 25.2%. Also, in the experiment on UACC-257 melanoma, the growth was 126%.
Consider `COc1ccc(Cc2cnc(NC(=O)c3cc(C)oc3C)s2)cc1`, for which the growth was 59.5% in the experiment on NCI-H23 lung; 70.7% in the experiment on NCI-H226 lung; 51.9% in the experiment on NCI-H322M lung; 53% with HOP-62 NSCLC; 16.6% in the experiment with NCI-H460 lung; 49.9% in the experiment on HOP-92 NSCLC. Moreover, the growth in the experiment with NCI-H522 lung is 14.4%; in the experiment with A549/ATCC NSCLC, 38.1%; in the experiment on 786-0 renal, 43.4%; in the experiment with COLO 205 colon, 42.9%; in the experiment on DU-145 prostate it was 40.7%; with K-562 leukemia it was 11.4%. The growth in the experiment with MALME-3M melanoma was 52.5%; in the experiment with MDA-MB-231 breast, 63.6%; in the experiment with RXF 393 renal, 16.4%; in the experiment on SF-268 CNS, 53.3%; with SF-295 CNS it was 39.4%; in the experiment with SF-539 CNS it was 32.5%. Also, the results for the growth in the experiment with UACC-257 melanoma and in the experiment on M14 melanoma were 57.3% and 18.9%, respectively.
`Cc1cc(N2CCN(CC(=O)Nc3ccc4c(ccn4C)c3)CC2)nc(N2CCCCCC2)n1`: the growth is 99.9% in the experiment with NCI-H23 lung; 97.9% with NCI-H226 lung; 92.9% in the experiment with NCI-H322M lung; 80.2% in the experiment on HOP-62 NSCLC; 101% in the experiment with NCI-H460 lung; 60.5% in the experiment with HOP-92 NSCLC. Besides, the growth with NCI-H522 lung is 73.3%; in the experiment on A549/ATCC NSCLC it was 85.3%; in the experiment with 786-0 renal, 93.8%; with COLO 205 colon, 81.1%; in the experiment with DU-145 prostate it was 94.2%; with K-562 leukemia it was 65.6%. Also, the growth with MALME-3M melanoma is 93.6%; with MDA-MB-231 breast, 101%; in the experiment on RXF 393 renal it was 86.2%; with SF-268 CNS, 102%; in the experiment with SF-295 CNS it was 98.9%; in the experiment with SF-539 CNS, 110%. Also, the growth with UACC-257 melanoma is 91.9%.
Consider `O=C(Nc1nc2cc(C(=O)N3CCN(C(c4ccccc4)c4ccccc4)CC3)ccc2o1)c1ccc(NC2CCCCC2)c([N+](=O)[O-])c1`, for which the growth is 69.5% with NCI-H23 lung; 65.1% with NCI-H226 lung; 59.4% in the experiment on NCI-H322M lung; 47.4% with HOP-62 NSCLC; 46.8% in the experiment on NCI-H460 lung; 73.3% with HOP-92 NSCLC. Moreover, the growth in the experiment on NCI-H522 lung was 64.2%; in the experiment on A549/ATCC NSCLC, 56.1%; with 786-0 renal, 53.6%; in the experiment with COLO 205 colon, 79.7%; in the experiment with DU-145 prostate, 61.9%; in the experiment with K-562 leukemia it was 47%. The growth in the experiment on MALME-3M melanoma is 68.7%; in the experiment with MDA-MB-231 breast, 75%; in the experiment with RXF 393 renal, 74.9%; in the experiment with SF-268 CNS it was 58.2%; in the experiment on SF-295 CNS it was 42.1%; in the experiment on SF-539 CNS, 59.9%. For the same compound, the growth was 62.2% in the experiment on UACC-257 melanoma and 58.2% in the experiment with M14 melanoma.
Take `COc1ccc2c(c1)N(CCO)C1=C(C(=O)OC1)C2c1cccc(F)c1` (stereo not given): the growth with NCI-H23 lung was 25.6%; in the experiment on NCI-H226 lung, 45%; in the experiment on NCI-H322M lung, 46.5%; in the experiment on HOP-62 NSCLC, 36.9%; in the experiment with NCI-H460 lung it was 6.1% (active); in the experiment with HOP-92 NSCLC it was 57.4%. Further, the growth is 6.05% (active) with NCI-H522 lung; 16.1% with A549/ATCC NSCLC; 27.9% in the experiment with 786-0 renal; -22.6% (active) in the experiment on COLO 205 colon; 10.1% with DU-145 prostate; 9.63% (active) in the experiment with K-562 leukemia. Further, the growth in the experiment with MALME-3M melanoma was 55.7%; in the experiment on MDA-MB-231 breast, 36%; in the experiment with RXF 393 renal, 31.3%; in the experiment with SF-268 CNS it was 35.5%; in the experiment with SF-295 CNS it was -15.6% (active); with SF-539 CNS it was -17.3% (active). Further, in the experiment on UACC-257 melanoma, the growth was 67.6%.

The values above are taken from PubChem BioAssay (NCI).
